# Source: PubChem
# Hits are enriched below; roughly 3.8% of the tested compounds scored in any of these assays.
# DSG3 Ab inh = inhibitors of pemphigus antibody binding to human desmoglein-3; P32926; DSG3-coupled beads, scFv-anti-DSG3-GFP binding, flow cytometry; active compounds read low; binding (percent of control), % at 10 µM; actives 0.48% (n = 310,000);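 active means binding more than 3 SD below its plate's average and above zero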;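 further: hits lower antibody fragment binding to DSG3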
# PAFAH1B2 inh = blocks human PAF acetylhydrolase 1b catalytic subunit 2 | P68402 | recombinant PAFAH1B2, FP-rhodamine activity probe, fluorescence polarization | inhibition, % at 3.39 µM | actives 1.2% (n = 340,000);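 active means inhibition above the mean of all tested compounds plus 3 SD, cut at about 24% in these data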;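 further: 0% = enzyme with DMSO and 100% = wells lacking PAFAH1B2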
# Target sequence (P68402 whole entry, looked up): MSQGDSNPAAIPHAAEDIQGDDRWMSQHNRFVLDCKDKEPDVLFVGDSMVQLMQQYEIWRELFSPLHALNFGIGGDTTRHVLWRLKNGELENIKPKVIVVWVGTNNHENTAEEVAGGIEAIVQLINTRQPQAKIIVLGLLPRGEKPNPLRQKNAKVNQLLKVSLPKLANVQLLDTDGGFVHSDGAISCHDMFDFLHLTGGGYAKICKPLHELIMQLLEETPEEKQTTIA
# PAFAH1B3 FP inh = inhibitors of human PAFAH1B3. recombinant PAFAH1B3, FP-rhodamine probe, fluorescence polarization. inhibition, % at 3.39 µM. actives 0.28% (n = 340,000). AID 492972;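 active means inhibition above the screen-wide average of all tested compounds plus 3 SD, cut at about 25% in these data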;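 further: 0% = enzyme with DMSO only and 100% = wells lacking PAFAH1B3 protein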
# Target sequence (Q15102 whole entry, looked up): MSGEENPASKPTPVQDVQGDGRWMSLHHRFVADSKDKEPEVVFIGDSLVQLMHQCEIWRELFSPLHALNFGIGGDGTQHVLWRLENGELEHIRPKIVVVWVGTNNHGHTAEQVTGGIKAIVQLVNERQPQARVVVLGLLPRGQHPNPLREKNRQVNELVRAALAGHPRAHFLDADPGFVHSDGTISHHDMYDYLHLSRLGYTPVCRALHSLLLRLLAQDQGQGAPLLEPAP
# M18AAP inhibitor = blocks P. falciparum M18 aspartyl aminopeptidase; inhibition, % at 7.35 µM; AID 1822; actives 1.2% (n = 290,000); recombinant PfM18AAP, H-Glu-NHMec fluorogenic cleavage;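 active means inhibition above the campaign mean inhibition over all tested compounds plus 3 SD, cut at about 28% in these data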;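 further: 0% = plate median of test compound wells and 100% = 2 mM ZnCl2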
# PAFAH2 inh = inhibitors of human PAFAH2; Q99487; recombinant PAFAH2, FP-rhodamine activity probe, fluorescence polarization; inhibition, % at 3.39 µM; actives 0.99% (n = 340,000); AID 492956;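 active means inhibition above the mean over all tested compounds plus 3 SD, cut at about 30% in these data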;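 further: inhibitors block probe labeling of enzyme so polarization drops; 0% = enzyme with DMSO and 100% = wells lacking PAFAH2 protein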
# pPAFAH FP inh = pPAFAH (human) enzyme inhibition | recombinant pPAFAH, FP-rhodamine probe fluorescence polarization | inhibition, % at 3.39 µM | actives 1.5% (n = 330,000) | AID 463082;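 active means inhibition above the mean inhibition across the screen plus 3 SD, cut at about 25% in these data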;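 further: inhibitors block binding of the rhodamine activity-based probe so polarization drops; 0% = enzyme with DMSO and 100% = wells lacking pPAFAH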
# Numbers without * were called inactive; . = no result shown.
SMILES,DSG3 Ab inh,PAFAH1B2 inh,PAFAH1B3 FP inh,M18AAP inhibitor,PAFAH2 inh,pPAFAH FP inh
O=C(NCc1ccco1)c1ccc2c(c1)N(Cc1ccccc1)C(=O)CS2=O (centres undefined),106,5,2,26,-4,-2
Cc1nc(NC(=O)/C=C/c2ccccc2)sc1C(=O)Nc1ccccc1Cl,78*,-2,-4,-14,-2,-7
Clc1ccccc1-c1nnc(-c2ccc3c(c2)OCO3)o1,79*,-2,5,-4,-5,2
COc1ccc(Cl)cc1N(CC(=O)NCc1ccccn1)S(=O)(=O)c1ccc(C)cc1,103,.,.,.,.,.
CCCC[n+]1ccn(C2=C([O-])c3ccccc3C(=O)/C2=N\S(=O)(=O)c2ccc(Br)cc2)c1,106,7,18,-1,1,3
Cc1ccc(OCC(=O)NCc2cccnc2)cc1,112,2,8,-4,-3,6
O=C1NN(c2ccccc2)C(=O)/C1=C/c1ccc(-c2ccc(Cl)c(C(=O)O)c2)o1,113,7,23,1,17,.
COc1ccc(NC(=O)Nc2ccccc2C)c(OC)c1,105,7,5,-6,6,2
CCN(CC)S(=O)(=O)c1ccc(N/N=C/c2cccnc2)nc1,97,7,3,20,6,-1
C=C(C)CN(CC)C(=O)CC1C(=O)NCCN1C (centres undefined),100,7,9,2,7,0
O=C(O)CC/C(=C/c1cccc(NC(=O)c2ccccc2Cl)c1)c1nc2ccccc2s1,.,-1,2,.,-1,.
Cc1ccc(OCC(=O)OC(C)C(=O)NC2CCCCC2C)cc1C (centres undefined),98,-1,3,.,2,7
COc1cc(C=O)ccc1OCCSc1ccc(C)cc1,104,35*,5,1,0,11
CCCCn1c(SCC(=O)N(CC)C2CCS(=O)(=O)C2)nc2cc(S(N)(=O)=O)ccc21 (centres undefined),16*,6,3,4,-2,2
Cc1ccc(-c2nnn(CC(=O)N(CC(=O)NC(C)C)c3cnc4ccccc4c3)n2)o1,96,-4,-8,11,16,-2
CC(c1ccon1)N(C)C(=O)c1cccc(OC2CCN(S(C)(=O)=O)CC2)c1 (centres undefined),102,.,.,.,.,.
S=c1[nH]nc(-c2cc(-c3ccccc3)n[nH]2)n1/N=C/C=C/c1ccco1,110,.,.,16,.,26*
Cc1cccc(NC(=S)NNc2cccc(Cl)c2)c1,111,1,-8,24,3,-2
O=S(=O)(Nc1nc(-c2ccco2)c(-c2ccco2)s1)c1ccc(F)cc1F,98,.,.,.,.,.
O=C(COC(=O)c1ccc(F)c(S(=O)(=O)N2CCOCC2)c1)c1ccccc1,110,2,11,.,22,1
Oc1c(Br)cc(/C=N/n2c(-c3ccccc3)n[nH]c2=S)c(Br)c1O,.,.,.,33*,.,88*
CC(=O)c1ccc(NC(=O)CSc2ccc(-c3ccc4c(c3)OCO4)nn2)cc1,99,4,1,0,-3,1
CCCn1c(SC(C)C(=O)N2CCOCC2)nc2ccc(Br)cc2c1=O (centres undefined),100,-2,-1,.,-3,-3
Cc1snc(SCc2ccc(Cl)cc2)c1C#N,95,28*,3,-1,-2,8
O=C(Nc1ccccc1Oc1ccccc1)c1ccccc1F,102,0,3,-2,2,28*
SMILES,DSG3 Ab inh,PAFAH1B2 inh,PAFAH1B3 FP inh,M18AAP inhibitor,PAFAH2 inh,pPAFAH FP inh
Cc1cc(N)ccc1-n1c(C)ccc1C,.,6,24,22,9,33*
NC(=O)c1ncn([C@@H]2O[C@H](CNCc3c(OCc4ccccc4F)ccc4ccccc34)[C@@H](O)[C@H]2O)n1,98,2,0,.,0,.
CC(C)COc1ccc(C(=O)N2C(=O)c3ccc(N)cc3C2=O)cc1,39*,-7,-17,8,-21,-3
Oc1ccccc1C1NN=C(c2ccccc2)S1 (centres undefined),118,6,-1,20,49*,-3
COc1ccc(-c2oc3ccc(-c4ccc5c(c4)OCO5)cc3c2C#CC2(O)CCCCC2)cc1,92,-7,-9,.,-16,-1
CCCCN(Cc1nc2ccccc2c(=O)[nH]1)C(=O)c1nn(C)c(=O)c2ccccc12,101,42*,76*,.,81*,.
COc1ccc(NC(=O)CCn2c(=S)[nH]c3ccccc3c2=O)cc1OC,63*,2,1,13,0,1
CCOc1ccc(S(=O)(=O)N2CCN=C2c2ccccc2)c(C)c1C,.,7,12,-13,-5,1
O=C(O)c1ccc2oc(=O)c(S(=O)(=O)c3ccc(F)cc3)cc2c1,92,32*,-3,-11,45*,-2
Cc1ccc(CNC(=O)COC(=O)CCOc2ccc(C)cc2)cc1,84,7,-1,.,-6,27*
COc1cc(NC(=O)CN(c2cc(C)cc(C)c2)S(=O)(=O)c2c(C)[nH]c(=O)[nH]c2=O)cc(OC)c1,.,3,6,-9,1,25*
N#Cc1cccc(N=c2ssnc2Cl)c1,106,.,.,29*,.,.
C[C@H]1CN(CCc2ccccc2)C(=O)[C@@H]1CC(=O)Nc1ccccc1,103,.,.,.,.,.
CCOC(=O)c1sc(Nc2nc3c(OC)cccc3s2)nc1C,101,0,8,2,8,30*
COCCCNC(=O)Cn1ccc(NC(=O)OCc2ccccc2)nc1=O,102,2,2,.,8,-2
CCCc1nnc(NC(=O)CCC(=O)NC2CCCc3ccccc32)s1 (centres undefined),39*,4,4,-5,-7,5
CC(NC(=O)c1cc(Br)ccc1Br)c1ccccc1 (centres undefined),.,.,.,2,.,1
O=C(Nc1nc(-c2ccco2)c(-c2ccco2)s1)c1cnccn1,.,.,.,.,.,33*
CC(C)(C)c1cc(=O)[nH]c(SCc2ccccc2)n1,98,21,1,0,14,31*
CSCc1ccc(C(=O)OCC(=O)NC2CCCC2)o1,98,.,.,.,.,.
CCOC(=O)C1CCN(C(=O)Nc2ccc3nc(-c4ccco4)c(-c4ccco4)nc3c2)CC1,92,11,13,13,21,60*
O=C(c1nc2ccc(Cl)cn2c1CN1CCC[C@H]1CO)N1CCCCCCC1,104,12,4,0,3,7
O=C(c1ccc2ccccc2n1)N1CCN(S(=O)(=O)c2ccc(Cl)cc2)CC1,103,28*,2,.,2,0
CCOC(=O)NC(=O)CSc1nc(-c2ccc(C)c(C)c2)cn1-c1ccccc1,.,3,0,3,3,32*
O=C(O)CN1C(=O)C2C3CC(C2C1=O)C1C(c2ccc(F)cc2)c2sc(=O)[nH]c2SC31 (centres undefined),92,54*,9,20,-2,3
O=C(Cc1ccccc1)NCc1n[nH]c(=S)n1-c1ccccc1,12*,12,5,18,9,-8
CCOC(=O)C1CC2=C(CCCC2=O)N(Cc2ccccc2)C1=O (centres undefined),104,5,8,.,6,.
